Data reported in PubChem BioAssay (NCATS).
Records with an inconclusive call do not appear. Calls of active or inactive are those of the source. The call rests on the fitted dose curve; in most records, active means well fitted curve in the direction sought with a large enough effect; inconclusive means small, poorly fitted or top-dose-only effect, or another doubt; inactive means no such curve, though single readings can be large; an effect the other way counts as inactive or inconclusive.

Key:
[1] = target: Rap guanine nucleotide exchange factor 3 (Homo sapiens) (UniProt O95398); assay: Confirmatory qHTS for antagonist of cAMP-regulated guanine nucleotide exchange factor 3 (EPAC1) (AID 1645880); further: nearly all actives have a fitted effect of over 55% in size; further: potency means the concentration at half of the fitted maximal effect
Sequence of Rap guanine nucleotide exchange factor 3 (Homo sapiens) (O95398 whole entry, looked up): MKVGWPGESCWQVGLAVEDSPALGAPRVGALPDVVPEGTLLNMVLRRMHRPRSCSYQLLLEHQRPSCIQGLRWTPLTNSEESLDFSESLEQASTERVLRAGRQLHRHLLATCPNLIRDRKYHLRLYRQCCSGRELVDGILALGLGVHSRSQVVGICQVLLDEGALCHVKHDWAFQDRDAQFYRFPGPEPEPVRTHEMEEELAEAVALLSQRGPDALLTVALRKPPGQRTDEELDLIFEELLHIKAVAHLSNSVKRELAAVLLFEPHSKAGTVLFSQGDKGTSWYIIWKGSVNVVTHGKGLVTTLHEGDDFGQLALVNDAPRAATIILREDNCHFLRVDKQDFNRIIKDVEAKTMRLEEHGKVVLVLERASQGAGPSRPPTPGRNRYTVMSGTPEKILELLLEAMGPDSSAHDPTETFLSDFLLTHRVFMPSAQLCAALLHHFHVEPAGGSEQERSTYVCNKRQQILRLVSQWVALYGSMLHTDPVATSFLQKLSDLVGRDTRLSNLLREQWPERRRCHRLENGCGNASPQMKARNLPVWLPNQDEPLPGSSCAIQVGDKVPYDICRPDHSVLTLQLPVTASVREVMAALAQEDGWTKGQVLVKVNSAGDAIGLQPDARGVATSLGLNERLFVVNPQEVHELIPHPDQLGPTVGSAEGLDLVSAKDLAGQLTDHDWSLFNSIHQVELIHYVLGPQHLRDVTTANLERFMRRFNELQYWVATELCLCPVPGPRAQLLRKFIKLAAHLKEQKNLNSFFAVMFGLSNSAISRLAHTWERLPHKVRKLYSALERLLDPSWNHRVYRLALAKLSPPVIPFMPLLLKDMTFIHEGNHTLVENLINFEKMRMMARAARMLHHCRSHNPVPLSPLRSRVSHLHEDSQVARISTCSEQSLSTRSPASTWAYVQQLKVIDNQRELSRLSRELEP
In short: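 Released BODIPY-GDP fluoresces less than Rap1-bound BODIPY-GDP; the signal is followed at 480/540 nm at 5-min intervals over 30 min, after 5 min at room temperature. Reactions contain 100 nM EPAC1, 250 nM RAP1B-BODIPY-GDP and 50 uM GDP; results are normalized to ATA and DMSO.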

[2] = target: Rap guanine nucleotide exchange factor 3 (Homo sapiens) (UniProt O95398); assay: Confirmatory qHTS for agonist of cAMP-regulated guanine nucleotide exchange factor 3 (EPAC1) (AID 1645881); further: nearly all actives have a fitted effect of over 75% in size; further: potency means the concentration at half of the fitted maximal effect;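 on activation: EPAC1 catalysed release of BODIPY-GDP from Rap1B seen as fluorescence loss; 100% = effect of cAMP agonist control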
[3] = target: Rap guanine nucleotide exchange factor 4 (Homo sapiens) (UniProt Q8WZA2); assay: Confirmatory qHTS for agonist of cAMP-regulated guanine nucleotide exchange factor 4 (EPAC2) (AID 1645884);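 further: nucleotide exchange releases bodipy-GDP from Rap1 and this lowers its fluorescence; nearly all actives have a fitted effect of over 65% in size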; further: potency means the concentration at half of the fitted maximal effect; on activation: on the % scale 0 is the no-effect control and ±100 the full control effect
Sequence of Rap guanine nucleotide exchange factor 4 (Homo sapiens) (Q8WZA2 whole entry, looked up): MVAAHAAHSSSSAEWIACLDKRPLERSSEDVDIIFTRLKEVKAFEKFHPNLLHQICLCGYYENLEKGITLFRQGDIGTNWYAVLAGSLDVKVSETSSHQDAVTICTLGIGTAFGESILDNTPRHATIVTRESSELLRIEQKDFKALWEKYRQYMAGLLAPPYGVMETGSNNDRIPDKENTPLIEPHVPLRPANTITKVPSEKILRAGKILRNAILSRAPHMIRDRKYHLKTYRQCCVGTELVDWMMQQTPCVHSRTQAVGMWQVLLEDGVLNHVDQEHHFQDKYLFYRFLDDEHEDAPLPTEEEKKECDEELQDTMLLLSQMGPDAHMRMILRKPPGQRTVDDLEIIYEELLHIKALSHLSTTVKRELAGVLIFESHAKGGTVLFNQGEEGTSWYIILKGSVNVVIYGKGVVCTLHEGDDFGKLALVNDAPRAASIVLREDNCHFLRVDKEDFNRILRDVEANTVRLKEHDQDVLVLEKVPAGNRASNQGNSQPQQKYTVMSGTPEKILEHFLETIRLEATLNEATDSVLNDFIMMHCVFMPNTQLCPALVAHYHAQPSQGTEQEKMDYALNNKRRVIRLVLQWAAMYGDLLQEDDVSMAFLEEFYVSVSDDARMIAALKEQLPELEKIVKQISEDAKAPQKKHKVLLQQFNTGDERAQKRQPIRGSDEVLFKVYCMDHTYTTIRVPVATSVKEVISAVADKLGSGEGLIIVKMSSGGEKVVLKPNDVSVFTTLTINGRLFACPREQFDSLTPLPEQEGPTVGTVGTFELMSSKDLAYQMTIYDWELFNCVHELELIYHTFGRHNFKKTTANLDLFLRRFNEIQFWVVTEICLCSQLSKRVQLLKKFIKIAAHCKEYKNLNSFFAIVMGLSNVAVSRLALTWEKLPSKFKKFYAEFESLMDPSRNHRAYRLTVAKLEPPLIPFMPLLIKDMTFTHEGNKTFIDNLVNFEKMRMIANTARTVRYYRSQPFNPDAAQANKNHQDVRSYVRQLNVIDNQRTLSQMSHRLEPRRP

[4] = target: Rap guanine nucleotide exchange factor 4 (Homo sapiens) (UniProt Q8WZA2); assay: Confirmatory qHTS for antagonist of cAMP-regulated guanine nucleotide exchange factor 4 (EPAC2) (AID 1645885); further: nearly all actives have a fitted effect of over 25% in size; further: potency means the concentration at half of the fitted maximal effect; on activity change, negative = inhibition: on the % scale 0 is the no-effect control and ±100 the full control effect
[5] = target: Rap guanine nucleotide exchange factor 3 (Homo sapiens) (UniProt O95398); assay: Counterscreen qHTS for antagonist of cAMP-regulated guanine nucleotide exchange factor 3 (EPAC1) (AID 1645888); further: % of control where 0% means no effect
In short: (§1)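 Rap1B–BODIPY-GDP (250 nM) with 50 uM GDP; compounds pin-transferred to 9.74 nM–152 uM final (activator) or from 7.32 nM upwards (inhibitor). Fluorescence Ex/Em 480/540 nm read at 5 and 30 min, then after adding cAMP or buffer, at room temperature.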

[6] = target: Rap guanine nucleotide exchange factor 3 (Homo sapiens) (UniProt O95398); assay: Counterscreen qHTS for agonist of cAMP-regulated guanine nucleotide exchange factor 3 (EPAC1) (AID 1645889); further: nearly all actives have a fitted effect of over 40% in size; further: potency means the concentration at half of the fitted maximal effect; on activation: % of control where 0% means no effect
In short: as §1

CC1Cc2cc(C(=O)O)ccc2O1 (configuration not stated)
inactive: Potency [1] | Potency [2] | Potency [3] | Potency [4] | Potency [5] | Potency [6]

O=C(O)C1CSC(c2ccco2)N1 (configuration not stated)
inactive: Potency [1] | Potency [2] | activation [3] 15.3% [at 17.1 µM, percent relative to cAMP agonist control] | Potency [4] | activity change, negative = inhibition [5] -26.6% [at 30.8 µM] | activation [6] 2.32% [at 30.8 µM]

C=CCn1c(CSCc2ccc(Cl)cc2Cl)nnc1SCC(=O)Nc1ccc(C(=O)O)cc1
inactive: Potency [1] | Potency [2] | activation [3] 0.968% [at 17.1 µM, percent relative to cAMP agonist control] | Potency [4] | activity change, negative = inhibition [5] -5.41% [at 30.8 µM] | activation [6] 4.51% [at 30.8 µM]

CC(C)(C)C(=O)NCc1ccc(C(=O)CN2C(=O)NC3(CCCC3)C2=O)s1
inactive: Potency [1] | Potency [2] | Potency [3] | Potency [4] | Potency [5] | Potency [6]

CCCc1nn2c(=O)cc(COC(=O)c3cccc(NC(=O)CCc4ccccc4)c3)nc2s1
inactive: Potency [1] | Potency [2] | Potency [3] | Potency [4] | Potency [5] | Potency [6]

COc1cc(/C=C2\SC(=S)N(C(C(=O)O)c3ccccc3)C2=O)ccc1O (configuration not stated)
inactive: Potency [2] | Potency [3] | Potency [5] | Potency [6]
active: Potency [1] 47.8 µM | Potency [4] 42.6 µM

COc1ccccc1OCC(=O)Nc1cc(C(F)(F)F)ccc1-n1cncn1
inactive: Potency [1] | Potency [2] | activation [3] 2.73% [at 17.1 µM, percent relative to cAMP agonist control] | Potency [4] | activity change, negative = inhibition [5] -12% [at 30.8 µM] | activation [6] 5.31% [at 30.8 µM]

O=C(CSc1nnc(CCc2ccccc2)n1-c1ccc(Cl)cc1)NCc1ccccc1
inactive: Potency [1] | Potency [2] | Potency [3] | Potency [4] | Potency [5] | Potency [6]

c1ccc(OCCCn2ccnc2)cc1
inactive: Potency [1] | Potency [2] | Potency [3] | Potency [4] | Potency [5] | Potency [6]

O=C(c1ccccc1[N+](=O)[O-])N1CCN(c2ccc(N3CCOCC3)nn2)CC1
inactive: Potency [1] | Potency [2] | Potency [3] | Potency [4] | Potency [5] | Potency [6]

Cn1cc([C@]2(O)C(=O)Nc3ccccc32)c2ccccc21
inactive: Potency [1] | Potency [2] | activation [3] 0.506% [at 17.1 µM, percent relative to cAMP agonist control] | Potency [4] | activity change, negative = inhibition [5] -2.77% [at 30.8 µM] | activation [6] 2.4% [at 30.8 µM]

CCc1cccc2sc(NC(=O)c3ccc(N4C(=O)CCC4=O)cc3)nc12
inactive: Potency [1] | Potency [2] | Potency [3] | Potency [4] | Potency [5] | Potency [6]

CCOC(=O)c1cnc2ccccc2c1Nc1cccc(OC)c1
inactive: Potency [1] | Potency [2] | Potency [3] | outcome [4] inactive [at 12.7 µM] | Potency [5] | Potency [6]

O=C(Cn1nnc2sc(-c3ccccc3)cc2c1=O)Nc1cccc(C(F)(F)F)c1
inactive: Potency [1] | Potency [2] | Potency [3] | Potency [4] | Potency [5] | Potency [6]

CCCc1nc2ccccc2c(=O)n1/N=C/c1ccccc1O
active: Potency [1] 37.9 µM
inactive: Potency [2] | Potency [3] | Potency [4] | Potency [5] | Potency [6]

N#C/C(=C/c1ccc(N2CCOCC2)o1)c1nc2ccccc2[nH]1
active: Potency [2] 112 µM | Potency [3] 89.1 µM | Potency [4] 42.6 µM | Potency [6] 63.1 µM
inactive: Potency [1] | Potency [5]

COc1ccccc1CCc1nnc(CCC(=O)N(C)Cc2cccc3ncccc23)o1
inactive: Potency [1] | Potency [2] | Potency [3] | Potency [4] | Potency [5] | Potency [6]

C=CCSc1nc(-c2ccc(OC)cc2)c(C#N)c(=O)n1CC=C
inactive: Potency [1] | Potency [2] | activation [3] 1.63% [at 17.1 µM, percent relative to cAMP agonist control] | Potency [4] | activity change, negative = inhibition [5] -30% [at 30.8 µM] | activation [6] -17.1% [at 30.8 µM]

C=CCN(CC=C)Cc1cc(=O)oc2cc(OC)ccc12
inactive: Potency [1] | Potency [2] | activation [3] 5.94% [at 17.1 µM, percent relative to cAMP agonist control] | Potency [4] | activity change, negative = inhibition [5] -16% [at 30.8 µM] | activation [6] -2.24% [at 30.8 µM]

COc1cccc(/C(=N/O)C2CC2c2ccc(Cl)cc2)c1 (configuration not stated)
inactive: Potency [1] | Potency [2] | activation [3] 1.73% [at 17.1 µM, percent relative to cAMP agonist control] | Potency [4] | activity change, negative = inhibition [5] -11.7% [at 30.8 µM] | activation [6] 9.41% [at 30.8 µM]

CCOC(=O)c1sc2nc(-c3ccco3)c3c(c2c1N)CC(C)(C)OC3
inactive: Potency [2] | activation [3] 7.15% [at 17.1 µM, percent relative to cAMP agonist control] | Potency [4] | activity change, negative = inhibition [5] -5.49% [at 30.8 µM] | activation [6] 25.5% [at 30.8 µM]
active: Potency [1] 44.7 µM

CCCCN1C(=O)/C(=C/C=C2\Oc3ccccc3N2CC)SC1=S
inactive: Potency [1] | Potency [4] | Potency [5]
active: Potency [2] 112 µM | Potency [3] 100 µM | Potency [6] 1.78 µM

Cc1ccc(CNS(=O)(=O)c2ccc(-n3cnnn3)c(C)c2)cc1
inactive: Potency [1] | Potency [2] | activation [3] 4.56% [at 17.1 µM, percent relative to cAMP agonist control] | Potency [4] | activity change, negative = inhibition [5] 3.48% [at 30.8 µM] | activation [6] 5.31% [at 30.8 µM]

CCc1cc(C(=O)c2ccc(OC)cc2)c(NC(=O)CC(C)(C)CC(=O)O)s1
inactive: Potency [1] | Potency [2] | Potency [3] | Potency [4] | Potency [5] | Potency [6]

Cc1cc(C)c(C(=O)c2cccs2)c(C)c1
inactive: Potency [1] | Potency [2] | Potency [3] | Potency [4] | Potency [5] | Potency [6]

CSc1nc(N2CCOCC2)c2c3c(sc2n1)CCCC3
inactive: Potency [1] | Potency [2] | Potency [3] | Potency [4] | Potency [5] | Potency [6]

CC(C)c1ccc(N(C(=O)c2csnn2)C(C(=O)NC(C)(C)C)c2cccnc2)cc1 (configuration not stated)
inactive: Potency [1] | Potency [2] | Potency [3] | Potency [4] | Potency [5] | Potency [6]

CCCCNC(=O)c1ccc2nc(-c3ccco3)c(-c3ccco3)nc2c1
active: Potency [1] 7.94 µM
inactive: Potency [2] | activation [3] 3.07% [at 17.1 µM, percent relative to cAMP agonist control] | Potency [4] | activity change, negative = inhibition [5] -2.83% [at 30.8 µM] | activation [6] 11.8% [at 30.8 µM]

O=C(Cc1ccccc1)NCC(=O)N1CCC1
inactive: Potency [1] | Potency [2] | Potency [3] | Potency [4] | Potency [5] | Potency [6]

Cc1cnc(C(=O)N(c2ccc(N3CCOCC3)cc2)C2C(=O)Nc3ccccc3N=C2c2ccc(F)cc2)cn1 (configuration not stated)
inactive: Potency [1] | Potency [2] | Potency [3] | Potency [4] | Potency [5] | Potency [6]

CC(C)c1c(Cl)c(O)c(-c2ccccc2)c(=O)n1-c1ccc(F)cc1
active: Potency [1] 19 µM
inactive: Potency [2] | Potency [3] | Potency [4] | Potency [5] | Potency [6]

CCOC(=O)C1CCCCN1Cc1cn(C)nc1-c1ccccc1F (configuration not stated)
inactive: Potency [1] | Potency [2] | Potency [3] | Potency [4] | Potency [5] | Potency [6]

O=C(NCc1ccncc1)C1Cc2c(-c3ccccc3Oc3ccccc3)ccnc2O1 (configuration not stated)
inactive: Potency [1] | Potency [2] | Potency [3] | Potency [4] | Potency [5] | Potency [6]

Cn1c(Cc2cccs2)nnc1SCc1nc2ccccc2[nH]1
inactive: Potency [1] | Potency [2] | activation [3] 2.48% [at 17.1 µM, percent relative to cAMP agonist control] | Potency [4] | activity change, negative = inhibition [5] -1.2% [at 30.8 µM] | activation [6] 30.7% [at 30.8 µM]

COC(=O)c1c(SC)nc2ccccc2c1OCc1cc(C)ccc1C
inactive: Potency [1] | Potency [2] | Potency [3] | Potency [4] | Potency [5] | Potency [6]

O=c1oc2ccccc2nc1/C=C(O)/C=C\c1ccccc1
inactive: Potency [1] | Potency [2] | activation [3] 2.36% [at 17.1 µM, percent relative to cAMP agonist control] | Potency [4] | activity change, negative = inhibition [5] -9.13% [at 30.8 µM] | activation [6] -0.436% [at 30.8 µM]

COc1ccc(NC(=O)CS(=O)(=O)Cc2ccccc2)c([N+](=O)[O-])c1
inactive: Potency [1] | Potency [2] | activation [3] 7.06% [at 17.1 µM, percent relative to cAMP agonist control] | Potency [4] | activity change, negative = inhibition [5] -9.05% [at 30.8 µM] | activation [6] 8.04% [at 30.8 µM]

Cc1cc(/C=N/NC(N)=S)c(O)c(/C=N/NC(N)=S)c1
active: Potency [2] 44.7 µM | Potency [3] 50.1 µM | Potency [6] 6.31 µM
inactive: Potency [1] | Potency [4] | Potency [5]

Cc1cc(C)n2[nH]c(=O)c(N=Nc3ccc(S(N)(=O)=O)cc3)c2n1
inactive: Potency [1] | Potency [2] | Potency [3] | Potency [5] | Potency [6]
active: Potency [4] 84.9 µM

Cc1cc(C(=O)COC(=O)C2COc3ccccc3O2)c(C)n1CC1CCCO1 (configuration not stated)
inactive: Potency [1] | Potency [2] | Potency [3] | Potency [4] | Potency [5] | Potency [6]

Cc1[nH]n(-c2ccccc2)c(=O)c1C(c1cc(Cl)ccc1O)c1c(C)[nH]n(-c2ccccc2)c1=O
active: Potency [1] 75.7 µM | Potency [6] 2.51 µM
inactive: Potency [2] | Potency [3] | Potency [4] | Potency [5]

CCc1nnc(NS(=O)(=O)c2ccc(Nc3ccc([N+](=O)[O-])c4nonc34)cc2)s1
inactive: Potency [2] | Potency [3] | Potency [4] | Potency [5] | Potency [6]
active: Potency [1] 42.6 µM
